For 23 compounds, inhibition results are on record in PubChem BioAssay AID2803 (The Scripps Research Institute Molecular Screening Center, 2010).

The inhibition is the drop in the measured response relative to a control, in per cent.

In all, about 2,000 compounds went through this assay and about 1,300 (65%) were called active. The set was probably picked from earlier hits. The list is a sample of the results. Values without a mark were called inactive. Cut-off read from the data, not from the text of the source: active = inhibition above about 43%; inactive = the rest.

The target of the assay is Prolyl endopeptidase-like (Homo sapiens) (UniProt Q4J6C6). Nature of the assay: human PREPL enzyme inhibitors, confirmation, biochemical, fluorescence polarization (AID 2803).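 Note: 0% = protein with DMSO and 100% = wells lacking protein.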 The settings on record: recombinant PREPL, fluorescence polarization activity probe; at 5.96 µM; stronger effect = higher value. In general terms: Fluorescence polarisation rises when a labelled molecule tumbles more slowly, as on binding a larger partner.
Prolyl endopeptidase-like (Homo sapiens), sequence (Q4J6C6 whole entry, looked up): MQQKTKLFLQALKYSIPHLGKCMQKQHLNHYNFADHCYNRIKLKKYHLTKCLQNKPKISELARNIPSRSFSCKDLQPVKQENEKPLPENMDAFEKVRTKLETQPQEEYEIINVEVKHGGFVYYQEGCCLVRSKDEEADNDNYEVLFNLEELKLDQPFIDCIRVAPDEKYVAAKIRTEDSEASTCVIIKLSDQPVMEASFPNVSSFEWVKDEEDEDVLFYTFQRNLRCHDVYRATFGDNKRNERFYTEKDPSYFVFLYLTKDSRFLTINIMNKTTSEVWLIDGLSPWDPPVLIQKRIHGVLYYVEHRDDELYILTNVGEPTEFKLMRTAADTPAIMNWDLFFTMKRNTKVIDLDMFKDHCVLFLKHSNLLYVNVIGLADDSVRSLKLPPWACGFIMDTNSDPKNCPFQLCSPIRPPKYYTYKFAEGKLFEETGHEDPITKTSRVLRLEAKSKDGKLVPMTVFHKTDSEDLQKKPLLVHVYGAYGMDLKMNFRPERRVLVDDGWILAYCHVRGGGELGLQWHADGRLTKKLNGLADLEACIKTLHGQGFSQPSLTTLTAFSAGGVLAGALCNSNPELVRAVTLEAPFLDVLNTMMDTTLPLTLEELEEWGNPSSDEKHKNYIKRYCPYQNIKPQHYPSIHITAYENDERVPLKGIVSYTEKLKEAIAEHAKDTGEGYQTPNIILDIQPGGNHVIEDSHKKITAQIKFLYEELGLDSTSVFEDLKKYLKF
On to `C#CCOCCOCCOCCNc1nc(N2CCN(C(=O)CCCCCCCCCCNC(=O)Cn3cc(CCCCCN)nn3)CC2)nc(N2CCN(C(=O)CCCCCCCCCCNC(=O)[C@H](CO)n3cc(CCCSC)nn3)CC2)n1`, for which the inhibition was 63.1% (active).
Under `C[C@@H](CN1CCC[C@H]1CN1C(N)=NC[C@@H]1Cc1ccccc1)N1C[C@@H](Cc2ccccc2)N(CCCC2CCCC2)C1=N` stands 42.6%; under `CCN(CC)c1ccc2cc(C(N)=O)/c(=N\NC(=O)c3ccncc3)oc2c1`, 56.2% (active); under `COc1ccc(NC(C)=O)cc1NC(=O)CN1CCN(C2c3ccccc3-c3ccccc32)CC1`, 37.7%.
Next, `COc1ccc2cc1Oc1ccc(cc1)C[C@H]1c3cc(c(OC)cc3CCN1C)Oc1c(O)c(OC)cc3c1[C@H](C2)N(C)CC3`: 55.2% (active); `CC(=O)N1CCN(c2ccc(NCc3ccc(C(C)C)cc3)cc2)CC1`: 61.9% (active); `N#C/C(=C/c1ccc(N2CCCCC2)o1)C(=O)NCCc1c[nH]c2ccccc12`: 78.5% (active).
Next, `CCC(CO)Oc1cc(NCc2ccccc2)c2ncn(C3CCCC3)c2c1` (stereo not drawn): 12%; `COCCN(CCOC)c1nc(N)c2c(N)nc3c(c2c1C#N)CC(=O)N3Cc1ccc(Cl)cc1`: 19.2%; `C[N+](C)(CCCCCC[N+](C)(C)CCCN1C(=O)c2cccc3cccc(c23)C1=O)CCCN1C(=O)c2cccc3cccc(c23)C1=O`: 56% (active).
On to `CC(=O)Nc1ccc(S(=O)(=O)Nc2ccc(N3CCCCC3)cc2)cc1`, for which the inhibition is 46.4% (active).
Under `Nc1c(C(=O)c2cccs2)sc2nsc(SCCN3CCCCC3)c12` stands 54.6% (active).
Under `Cc1ccc(C2CC(c3cccc(C)c3)n3nc(N)nc3N2)cc1` (stereo not drawn) stands 53.7% (active).
Under `COC(=O)[C@H]1[C@H]2C[C@H]3c4[nH]c5ccccc5c4CCN3C[C@@H]2CC[C@@H]1O` stands 22.4%; under `CCN1/C(=C\c2ccc3ccccc3[n+]2CC)Sc2cc(C)ccc21`, 61.6% (active).
Take `O=C1N[C@H](Cc2c[nH]c3ccccc23)COC(=O)[C@H](Cc2ccc(F)cc2)C/C=C\C[C@H]1CC(=O)N(CCO)Cc1ccccc1`: the inhibition was 34.5%.
Next, `CNCC[C@H](Oc1ccc(C(F)(F)F)cc1)c1ccccc1`: 55.1% (active); `CC(C)n1cnc2c(NCc3ccccc3)cc(OCC3CCN(C)CC3)cc21`: 54.1% (active); `Cn1c(CCN2CCCCCC2)nc2cc(NC(=O)Nc3ccccc3)ccc21`: 38.1%.
`O=C(N/N=C/c1cccnc1)c1cc2ccccc2cc1O`: the inhibition is 5.89%.
For `CCN1/C(=C/c2ccc3ccc(C)cc3[n+]2CC)Sc2ccccc21`, the inhibition was 52.8% (active).
Next, `Cc1nc([N+](=O)[O-])nn1C12CC3CC(CC(Br)(C3)C1)C2`: 8.94%; `CCOc1ccc2nc(N3CCCN(C(=O)Nc4ccccc4C)CC3)c(C#N)cc2c1`: 43.9% (active).
